Screening results (PubChem BioAssay)
IDE exosite FP – insulin-degrading enzyme (human) exo-site inhibition; z-score at 20 µM; purified IDE, FL-6b probe fluorescence polarization; stronger effect = lower value; 17,000 compounds, 6.3% hits;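 active means z-score of -3 or lower, meaning strong loss of probe binding signal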;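 further: His-tagged human IDE residues 42-1019 made in E. coli with 30 nM FL-6b probe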
Target sequence (P14735 42-1019 limits assumed): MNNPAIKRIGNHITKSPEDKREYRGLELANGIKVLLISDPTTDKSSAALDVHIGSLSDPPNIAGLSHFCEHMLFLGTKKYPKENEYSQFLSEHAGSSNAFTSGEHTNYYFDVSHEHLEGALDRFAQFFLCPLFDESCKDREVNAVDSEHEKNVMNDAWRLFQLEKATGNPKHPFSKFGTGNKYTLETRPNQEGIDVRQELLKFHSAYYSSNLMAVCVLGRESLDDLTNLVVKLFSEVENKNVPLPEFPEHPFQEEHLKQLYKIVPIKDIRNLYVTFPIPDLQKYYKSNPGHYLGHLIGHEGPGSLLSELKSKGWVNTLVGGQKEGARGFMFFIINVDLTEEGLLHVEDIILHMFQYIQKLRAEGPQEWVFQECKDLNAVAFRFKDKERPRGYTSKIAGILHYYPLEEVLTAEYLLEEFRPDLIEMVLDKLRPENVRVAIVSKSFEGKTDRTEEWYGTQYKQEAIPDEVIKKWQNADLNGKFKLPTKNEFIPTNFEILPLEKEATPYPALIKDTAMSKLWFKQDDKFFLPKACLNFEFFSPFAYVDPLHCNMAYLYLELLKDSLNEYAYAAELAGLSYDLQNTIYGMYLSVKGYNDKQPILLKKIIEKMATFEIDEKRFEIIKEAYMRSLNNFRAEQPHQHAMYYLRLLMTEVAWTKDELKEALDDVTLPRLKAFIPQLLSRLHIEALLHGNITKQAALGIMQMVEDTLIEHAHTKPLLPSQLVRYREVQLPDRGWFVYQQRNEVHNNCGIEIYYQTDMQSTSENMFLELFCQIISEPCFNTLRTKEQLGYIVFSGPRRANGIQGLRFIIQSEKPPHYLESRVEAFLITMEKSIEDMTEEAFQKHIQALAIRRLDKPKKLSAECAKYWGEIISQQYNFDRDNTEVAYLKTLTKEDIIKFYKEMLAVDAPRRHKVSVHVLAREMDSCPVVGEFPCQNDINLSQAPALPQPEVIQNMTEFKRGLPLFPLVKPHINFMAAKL
Each line names hits and unclear results; the compound was inactive in the other large screens. This is one part of a sample in which hits are shown more often than they occur.

O=C(c1ccc2c(c1)OCO2)N1CC(=O)N2[C@H](C1)[C@H](c1ccc(C#Cc3ccccc3)cc1)[C@@H]2CO	IDE exosite FP -3.5
Cc1ccccc1-c1cnc2c(c1)C(=O)N([C@H](C)CO)C[C@@H](C)[C@H](CN(C)Cc1ccccc1F)O2	none
O=C(Nc1cc(F)ccc1F)N[C@@H]1CC[C@H](CC(=O)N2CCc3ccccc3C2)O[C@H]1CO	none
N#C[C@H]1[C@@H](c2ccccc2-c2cccc(F)c2)[C@H](CO)N1C(=O)c1cccnc1	none
O=C(C[C@H]1CC[C@H]2[C@@H](COC[C@H](O)CN2Cc2cccc(Cl)c2)O1)NCc1cccc(F)c1	none
CO[C@@H]1CN(C)C(=O)c2cc(NC(=O)Cc3ccccc3)ccc2OC[C@@H](C)N(C(=O)c2ccccc2F)C[C@H]1C	none
CCC(=O)N1CC(=O)N2[C@H](CO)[C@H](c3ccc(C#Cc4cccnc4)cc3)[C@H]2C1	none
O=C(NCC1CC1)[C@@H]1[C@@H](CO)[C@@H]2Cn3c(ccc(-c4cccnc4)c3=O)[C@@H]2N1Cc1cocn1	none
O=C(C[C@@H]1CC[C@H]2NC[C@@H](O)COC[C@@H]2O1)NCCN1CCCCC1	none
O=C(C1CCOCC1)N1CC(=O)N2[C@H](CO)[C@H](c3ccc(C#CC4CCCCC4)cc3)[C@@H]2C1	none
C/C=C/c1ccc([C@@H]2[C@@H](CO)N3C(=O)CN(C(=O)c4cnccn4)C[C@H]23)cc1	none
COC(=O)C[C@H]1CC[C@@H]2[C@H](COC[C@H](O)CN2S(=O)(=O)c2ccccc2OC)O1	none
COc1cc(CN2[C@@H]3CNC[C@H]2C3c2ccc(-c3ccc(C#N)cc3)cc2)cc(OC)c1 (stereo not given in full)	none
CCCNC(=O)N1CC(=O)N2[C@H](CO)[C@@H](c3ccc(-c4ccc(F)cc4)cc3)[C@@H]2C1	none
O=C(c1cccnc1)N1CC(=O)N2[C@H](CO)[C@H](c3ccc(-c4ccc(F)cc4)cc3)[C@H]2C1	none
COCC(=O)N1CCCCN2[C@H](CO)[C@H](c3ccc(C#Cc4ccccc4)cc3)[C@H]2C1	IDE exosite FP -6.3
Cc1cccc(-c2ccc([C@H]3[C@@H](CO)N4CCCCN(C(=O)NC(C)C)C[C@@H]34)cc2)c1	IDE exosite FP -6
O=C(Cc1cccnc1)N1CC(=O)N2[C@H](C1)[C@H](c1ccc(/C=C/c3ccccc3)cc1)[C@@H]2CO	IDE exosite FP -5
COc1cccc(C#Cc2ccc([C@@H]3[C@@H](CO)N(C(=O)C4CC4)[C@H]3C#N)cc2)c1	none
O=C(C1CCC1)N1CCCCN2[C@H](CO)[C@H](c3ccc(C#CC4(O)CCCC4)cc3)[C@@H]2C1	none
CC(C)NC(=O)N1CCCCN2[C@H](CO)[C@@H](c3ccc(C#CC4CC4)cc3)[C@H]2C1	none
COc1ccc2c3c([nH]c2c1)[C@@H](CO)N(Cc1ccccc1F)CC31CCN(C(=O)C2CC2)CC1	IDE exosite FP -3.6
O=C(NC1CCCCC1)N1CC(=O)N2[C@H](C1)[C@H](c1ccc(-c3ccccc3)cc1)[C@@H]2CO	none
N#Cc1ccc(-c2ccc([C@H]3[C@@H](CO)N4CCCCN(S(=O)(=O)c5ccccc5)C[C@H]34)cc2)cc1	none
O=S(=O)(c1ccccc1)N1CCCCN2[C@H](CO)[C@H](c3ccc(C#Cc4ccccc4)cc3)[C@@H]2C1	none
CC(C)NC(=O)Nc1ccc2c(c1)C(=O)N([C@@H](C)CO)C[C@@H](C)[C@@H](CN(C)C(=O)C1CCCCC1)OCCCC[C@@H](C)O2	none
N#C[C@H]1[C@H](c2ccc(C3=CCCCC3)cc2)[C@@H](CO)N1C(=O)CN1CCOCC1	none
COc1ccccc1NC(=O)N1C[C@@H]2[C@H](c3ccccc31)[C@H](CO)N2Cc1ccc2c(c1)OCO2	none
O=C(Nc1ccc(F)cc1)N1CC(=O)N2[C@H](CO)[C@@H](c3ccc(-c4ccc(F)cc4)cc3)[C@H]2C1	none
O=C(C[C@H]1C=C[C@H](NC(=O)C2CCC2)[C@H](CO)O1)NC1CCCCC1	none
CC(=O)N(C)C[C@H]1[C@H](c2ccccc2)[C@@H](CO)N1C(=O)C1CCC1	none
OC[C@@H]1[C@H](c2ccc(C3=CCCC3)cc2)[C@H]2CN(Cc3cccnc3)CCCCN12	none
CCCC#Cc1ccc([C@H]2[C@H]3CN(C(=O)NC4CCCC4)CC(=O)N3[C@H]2CO)cc1	none
Cc1cccc(-c2ccc([C@@H]3[C@@H](CO)N4C(=O)CN(C(=O)c5cnccn5)C[C@H]34)cc2)c1	IDE exosite FP -7.1
COc1ccccc1-c1ccc([C@@H]2[C@H](C#N)N[C@@H]2CO)cc1	IDE exosite FP -9.3
COc1ccc2c3c(n(C)c2c1)[C@H](CO)N(C(=O)Nc1ccc(F)cc1)CC31CN(Cc2ccccc2F)C1	none
O=C(C1CCOCC1)N1CC(=O)N2[C@H](CO)[C@@H](c3ccc(C#Cc4cccc(F)c4)cc3)[C@@H]2C1	IDE exosite FP -10.3
N#C[C@H]1[C@H](c2ccccc2-c2cccc(F)c2)[C@H](CO)N1C(=O)C1CC1	none
CCC(=O)N1[C@H](CO)[C@H](c2ccccc2)[C@@H]1CN(CC1CC1)S(C)(=O)=O	none
CCc1csc(N2[C@H](C#N)[C@@H](c3ccc(-c4ccc(F)cc4)cc3)[C@@H]2CO)n1	none
Cc1ccccc1-c1ccc(C2[C@H]3CNC[C@@H]2N3C(=O)Nc2ccc(F)cc2)cc1 (stereo not given in full)	none
CCCC#Cc1ccc([C@H]2[C@@H](CO)N3C(=O)CN(C(=O)Cc4cccnc4)C[C@@H]23)cc1	none
C[C@@H]1CN([C@H](C)CO)C(=O)c2cc(C#CC3(O)CCCC3)cnc2O[C@@H]1CN(C)S(=O)(=O)c1cccc(F)c1	none
O=C(C[C@H]1CC[C@@H](NC(=O)Nc2ccc(C(F)(F)F)cc2)[C@H](CO)O1)NCc1cccc(F)c1	none
Cc1cccc(-c2ccc([C@@H]3[C@@H](CO)N4CCCCN(C(=O)NC(C)C)C[C@H]34)cc2)c1	IDE exosite FP -7.2
O=C(Nc1ccc(F)cc1)N1CC(=O)N2[C@@H](CO)[C@@H](c3ccc(-c4ccc(F)cc4)cc3)[C@@H]2C1	none
CO[C@H](CN(C)C(=O)c1ccccc1F)[C@H](C)CN([C@@H](C)CO)S(=O)(=O)c1ccc(F)cc1	none
CN(C)CC(=O)N1CCCCN2[C@H](CO)[C@@H](c3ccc(-c4cccc(C(=O)N(C)C)c4)cc3)[C@@H]2C1	none
CCCNC(=O)N1CC(=O)N2[C@@H](CO)[C@H](c3ccc(-c4ccc(F)cc4)cc3)[C@@H]2C1	none
COc1ccc(-c2ccc([C@@H]3[C@@H](C#N)N(C(=O)CN(C)C)[C@@H]3CO)cc2)cc1	none
COCCNC(=O)[C@@H]1[C@@H](CO)[C@@H]2Cn3c(ccc(C4=CCCCC4)c3=O)[C@H]1N2Cc1cocn1	none
O=C(CC1CC1)N1CC(=O)N2[C@H](CO)[C@@H](c3ccc(-c4cccnc4)cc3)[C@@H]2C1	none
N#C[C@H]1[C@H](c2ccc(-c3ccccc3F)cc2)[C@@H](CO)N1C(=O)c1ccccn1	none
Cc1ccccc1-c1ccc(C2[C@@H]3CN(C(=O)Nc4ccc(F)cc4)C[C@H]2N3)cc1 (stereo not given in full)	IDE exosite FP -10.7
N#C[C@H]1[C@H](c2ccc(-c3ccccc3F)cc2)[C@H](CO)N1C(=O)c1ccccn1	IDE exosite FP -3.1
O=S(=O)(c1cccs1)N1CCCCN2[C@H](CO)[C@@H](c3ccc(/C=C/c4ccccc4)cc3)[C@@H]2C1	none
